Changes are numbered by the printed parent chain. In all, about 5,800 sequences were measured (“enrichment r”: median about 0.54, highest 2% from about 16 on). The entries come from a sample that favours the highest values as a whole.

The values that follow come from PMC12136788.

Sequences and labels used below:
B1: ENSG00000136451:be:win_1501|CDS_3pUTR|ENSG00000136451|bound_else_gene|NA|bound_elsewhere_windowed (ssRNA)
RNA: GGGAGUUCUACAGUCCGACGAUCGCAAUGAGACCUGUAGAGAGCAUGCCUUUCUUGCCCCAAGCUUUGCCUACAUCACCGCCUUGGUAAACAGUAUUAUAAAAUCAAAAUAUGGGUAAAAGUAAAUAUUUACCAGCAACUUAACAACAGAGGAUUGAGCAUCA
B2: chr8:41262032:41262394:-|3pUTR|ENSG00000104332|msi1|total|mutant (ssRNA)
RNA: GGGAGUUCUACAGUCCGACGAUCGGCCGUUCUGACCUGUUGCCAGCAGAUACACAGGACAUGGAUGAAAUUCCCGUUUCCUCCCGUUUCUUCCUGCCGUACUCCUCUUUCCGAUCCUAAGUCUCUUACAAAAGCUUUGAAUACCAACAGAGGAUUGAGCAUCA
B3: chr1:6522505:6522606:-|3pUTR|ENSG00000162408|msi1|FALSE|unique (ssRNA)
RNA: GGGAGUUCUACAGUCCGACGAUCCUGGGAUUACAGGCGUGAGCCACUGCGCCUGGCCUGAAGCUAUUCUUUACAAAAGCUCUUAGUUUUUGUUUGUUUGUUUGUUUUUUUCUUUUGCGACGGACUCUCUGUCGCCAAGGCUGGCAACAGAGGAUUGAGCAUCA
B4: chr12:95077336:95077437:-|3pUTR|ENSG00000180263|msi1|FALSE|unique (ssRNA)
RNA: GGGAGUUCUACAGUCCGACGAUCUCCUCAUUGACCCAUCCGCAUCUCUGUUUAUCCAAGACUUCUCUGUGAUAGCUGACCCUUAGUCUUUCUCUCCCCUAUUCCUCCAGACUAGAUCCUGUCUCCUUCCUGCAGCCCCGACACCAACAGAGGAUUGAGCAUCA
B5: chr2:121605696:121605828:-|CDS|ENSG00000074054|unk|total|mutant (ssRNA)
RNA: GGGAGUUCUACAGUCCGACGAUCGACCGACUAUUUCUCAGACAAACAGAAGUCUGCUGACCUUGAGCAUGACCAGACCAUGUCCGAUAAACUUGUGGAUGGACUUGCUACCUCUUGGGUGAACUCCCGCAAUUACAAGGUAAGCAACAGAGGAUUGAGCAUCA
B6: chr10:24583932:24584033:-|3pUTR|ENSG00000107863|unk|total|mutant (ssRNA)
RNA: GGGAGUUCUACAGUCCGACGAUCAACAAAAGUGCCUCAUCAUAAAAAUACAGUUGGUUUUCCGGGUGCCAUAUUGUUAAAAUCCGAUAACUUACUUACAUUGAAUAAACGAAUGCGUUUUAUUGGUAACAGAUAUCAUUACAUCAACAGAGGAUUGAGCAUCA
B7: chr5:171862525:171862626:-|3pUTR|ENSG00000072803|msi1|FALSE|unique (ssRNA)
RNA: GGGAGUUCUACAGUCCGACGAUCGACAGUGCAUGGAAAGGACGUUGGCAUCCAAUUGGCACUCCUUCUCCCUUAUUCAAUAUUAGGUUUGAUUUGCCCUUCGCCAUUGUUUCCAAAGAUCAAGGAAUGUCAAUAACAUUUUAACAACAGAGGAUUGAGCAUCA
B8: chr7:56101660:56101848:-|3pUTR|ENSG00000106153|msi1|FALSE|unique (ssRNA)
RNA: GGGAGUUCUACAGUCCGACGAUCUGGAGAGAUGGAAAAUCAGCUCUCAUAACUAAGUUAAUUUAGUAUAAAAAUAGAAUUGAUAGUGAGGGUAUAAAGUGUAACCAUCAGUUAAACCUCUCCUGUCAUUCCUGGCUUCCUUGCCAACAGAGGAUUGAGCAUCA
B9: chr7:101137467:101137738:+|3pUTR|ENSG00000106366|msi1|FALSE|unique (ssRNA)
RNA: GGGAGUUCUACAGUCCGACGAUCGUUAAAAGAUGGUAAACCAGAUCUGUCUCCAAGACCUUGGCCUCUCCUUGGAGGACCUUUAGGUCAAACUCCCUAGUCUCCACCUGAGACCCUGGGAGAGAAGUUUGAAGCACAACUCCCCAACAGAGGAUUGAGCAUCA
B10: chr14:74942539:74942640:-|3pUTR|ENSG00000119630|msi1|total|mutant (ssRNA)
RNA: GGGAGUUCUACAGUCCGACGAUCGUGUAUUUAUUACCGUCACACUCUUCAGUGACUCCUGCUGGUACCUGCCCUCUAUUUAUCCGCCAACUGUUUCCCUGCUGAAUGCCUCGCUCCCUUCAAGACGAGGGGCAGGGAAGGACACAACAGAGGAUUGAGCAUCA
B11: chr1:151048051:151048152:+|CDS|ENSG00000143443|unk|FALSE|unique (ssRNA)
RNA: GGGAGUUCUACAGUCCGACGAUCGACCGCCUGGCUGGACCAGCGGCUGCCGAGCUCUUGGCCGCCACGGUGUCCACCGGCUUUAGCCGGUCGUCCGCCAUUAACGAGGAGGAUGGGUCUUCAGAAGAGGGGGUUGUGAUUAAUCAACAGAGGAUUGAGCAUCA
B12: chrX:65741840:65741941:+|3pUTR|ENSG00000147065|msi1|total|mutant (ssRNA)
RNA: GGGAGUUCUACAGUCCGACGAUCAAAUUGUUUUUGGAGGGGUUUAUGCUCAAUCCAUGUUCUAUUUCAGUGCCAAUAAAAUUCCGGAAGACUUCACAGUGACUCAAUCGUUCUUUGUGGUAUGAGUGGGCCGCUGUAAGAUAUCAACAGAGGAUUGAGCAUCA
B13: chr12:106067485:106067586:-|CDS|ENSG00000074590|msi1|FALSE|unique (ssRNA)
RNA: GGGAGUUCUACAGUCCGACGAUCCCUGAAGAAGCGAAGCAACAGCGAGCAUCGCUCUCACAGCACUGGCUUCAUUGAAGGUGUAGUUGGUCCUGCCUUACCCUCUACUUUCAAGAUGGAGCAGGACUUGUGCAGGACUGGCGUCAACAGAGGAUUGAGCAUCA
B14: chr4:185586528:185586629:-|3pUTR|ENSG00000154556|msi1|FALSE|unique (ssRNA)
RNA: GGGAGUUCUACAGUCCGACGAUCAUCCAUAUGAUAUGUUGUACAUUUUAUGGAAAUGUAAUAGAAUCUCACACAUUAUUUUAUAGAAAUAGAGUACAGAAGCAUCACAAGUAUUAAAGUUGGUUUUAGCAAGGAUUAGGAUUACAACAGAGGAUUGAGCAUCA
B15: chr20:53567570:53567671:-|3pUTR|ENSG00000171940|unk|FALSE|unique (ssRNA)
RNA: GGGAGUUCUACAGUCCGACGAUCUCACAAGCUGAGCCAUAUGUACAUAAUCUAGAUUUUGUUUUCAUAGUUUUGCACUUUUAUAGCCUAUUUUUGAAGAUUAACACAUUUGCAAGAUGAUUGACUCAAUCUUUGCCUAAUCCACAACAGAGGAUUGAGCAUCA
B16: chr4:185586528:185586629:-|3pUTR|ENSG00000154556|msi1|total|mutant (ssRNA)
RNA: B14 RNA with U61C, A62C, U83C, A84C, U89C, A90C, U126C, A127C, U136C, A137C
B17: chr4:168926953:168927063:+|3pUTR|ENSG00000129116|msi1_unk|total|mutant (ssRNA)
RNA: GGGAGUUCUACAGUCCGACGAUCCAAAAGAGUUUUCUAACAAGGUUAAUACCUCCGUUCUUAACAUUUUUUUUCUUUAUGUGCCGUGUUUUCAUGCUACCUUGGCCGGAAACUUAUUUACAAACCAUAUUAAAAGGCUAAUUUCAACAGAGGAUUGAGCAUCA
B18: chr12:98549714:98549829:+|3pUTR|ENSG00000120802|unk|total|mutant (ssRNA)
RNA: GGGAGUUCUACAGUCCGACGAUCGAAGAUGUAUAUUCCGACCAGCACACAAUUUUGAUUUCAAUCCGCCUUAUUCUAAUAUUCCGCUUUCCGAUCUUUCAUACACAUUUUCACGUACUUUGCAAUUGAGACCAGAAAGACUUGCAACAGAGGAUUGAGCAUCA
B19: chr12:7729382:7729740:-|three_prime_utr|ENSG00000198178|control|control|control (ssRNA)
RNA: GGGAGUUCUACAGUCCGACGAUCAUCUACAUAUAAAUGAAAUAUUCUCCCUGGAAAUGUGUUUGGGUUGGCAUCCACCGUUGUAGAAAGCUAAAUUGAUUUUUUAAUUUAUGUGUAAGUUUUGUACAAGGAAUGCCCCUAAAACAACAGAGGAUUGAGCAUCA
B20: chr7:2728618:2728646:-|3pUTR|ENSG00000146535|msi1_unk|FALSE|overlapping (ssRNA)
RNA: GGGAGUUCUACAGUCCGACGAUCUUUAAUUUCACUGUUAAUCCUUAUUGUCUUUUUUAUUAAGAUGUUGGAAAAGCAGGAGGUAGUUGUGCCUCAAUUAUUGCAAAAAUGUAACAAUAAAGUUCCUCAAAAUAAGAUCUGUUCCAACAGAGGAUUGAGCAUCA
B21: ENSG00000136451:be:win_1601|3pUTR|ENSG00000136451|bound_else_gene|NA|bound_elsewhere_windowed (ssRNA)
RNA: GGGAGUUCUACAGUCCGACGAUCAAUAUUUACCAGCAACUUAACUUUUAGUUGAUUAAAGCAAAAAGUAAACCAUGAAAUUGGGAGAUUUUAUUACAUUAGUUAAUAAGAGUGUGGUAGCAUUUUUCUCCAAUUUGGCUGGGACAACAGAGGAUUGAGCAUCA
B22: chr4:168926953:168927063:+|3pUTR|ENSG00000129116|msi1_unk|FALSE|overlapping (ssRNA)
RNA: B17 RNA with C54U, C55A, C83U, C84A, C105U, C106A
B23: chr12:98549714:98549829:+|3pUTR|ENSG00000120802|unk|FALSE|unique (ssRNA)
RNA: B18 RNA with C37U, C38A, C65U, C66A, C83U, C84A, C90U, C91A
B24: chrX:131089436:131089558:+|3pUTR|ENSG00000147256|unk|total|mutant (ssRNA)
RNA: GGGAGUUCUACAGUCCGACGAUCGGGAAACCUCAAGUGCCGGUCUAAUCCGUGUUUCUGGGAUCCAAAGUCCGAGGAAAAUUCCGAUUUUAUUGCCUGGAUCUGCUUUAAAGACAAUUGGUGUUUACACCCUCUUGUCAGCAACAACAGAGGAUUGAGCAUCA
B25: chrX:131089436:131089558:+|3pUTR|ENSG00000147256|unk|FALSE|unique (ssRNA)
RNA: B24 RNA with C39U, C40A, C49U, C50A, C71U, C72A, C83U, C84A

The assay deals with MSI1 full-length (mouse, UniProt Q61474 1-362). Kind of assay: nsRBNS (natural sequence RNA bind-n-seq); RBNS binding buffer (assumed for nsRBNS): 25 mM Tris pH 7.5, 150 mM KCl, 3 mM MgCl2, 0.01% Triton X-100, 500 ug/ml BSA, 20 U/ml SUPERase-In, 4 C; UNK is unkempt and MSI1 is Musashi-1; names of the RNAs are library labels; protein concentration not given here; high values mean tight binding.
MSI1 full-length, sequence (Q61474 whole entry): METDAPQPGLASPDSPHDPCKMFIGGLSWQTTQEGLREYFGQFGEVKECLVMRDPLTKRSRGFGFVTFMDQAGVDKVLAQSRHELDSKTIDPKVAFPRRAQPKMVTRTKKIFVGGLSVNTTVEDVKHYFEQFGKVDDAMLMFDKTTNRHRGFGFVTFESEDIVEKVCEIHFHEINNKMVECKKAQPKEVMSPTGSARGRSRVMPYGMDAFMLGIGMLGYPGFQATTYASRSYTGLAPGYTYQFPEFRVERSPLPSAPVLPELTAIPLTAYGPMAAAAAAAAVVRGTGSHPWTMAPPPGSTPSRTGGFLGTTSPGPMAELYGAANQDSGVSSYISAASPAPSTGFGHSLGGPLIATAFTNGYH
The molecule B1 returned a binding signal of 0.827 enrichment R.

B2 displayed a binding signal of 0.417 enrichment R. As to B3, the binding signal was 0.372 enrichment R. B4 gave a binding signal of 1.24 enrichment R.

Consider B5, for which the binding signal was determined as 0.532 enrichment R. B6: the binding signal worked out at 0.389 enrichment R. The molecule B7 displayed a binding signal of 0.699 enrichment R. B8 gave a binding signal of 5.86 enrichment R. For B9 the value was 0.316 enrichment R; for B10, 0.338 enrichment R. Turning to B11, the binding signal stood at 0.497 enrichment R. With B12, the binding signal turned out to be 0.205 enrichment R.

Molecule B13 showed a binding signal of 0.282 enrichment R. For B14 the value was 34.5 enrichment R. For B15, the binding signal was 4.98 enrichment R. To B16 belongs 0.725 enrichment R; to B17, 0.747 enrichment R. For the molecule B18, the binding signal was 0.832 enrichment R. In turn, B19 showed a binding signal of 0.681 enrichment R. For B20 the value was 0.334 enrichment R. To B21 belongs 1.37 enrichment R; to B22, 20 enrichment R. Molecule B23 had a binding signal of 23.7 enrichment R. To B24 belongs 0.224 enrichment R; to B25, 20.8 enrichment R.
